An excerpt weighted towards active compounds, which were near 19% of everything screened.
TDP1 block – inhibitors of human tyrosyl-DNA phosphodiesterase TDP1; Q9NUW8; recombinant TDP1, AlphaScreen DNA substrate cleavage; Potency, µM (titrated, usually from 130 µM), most hits filed as inhibitors; hit rate 0.28% among 350,000; also: nearly all actives have a fitted effect of over 40% in size
Target sequence (Q9NUW8 whole entry, looked up): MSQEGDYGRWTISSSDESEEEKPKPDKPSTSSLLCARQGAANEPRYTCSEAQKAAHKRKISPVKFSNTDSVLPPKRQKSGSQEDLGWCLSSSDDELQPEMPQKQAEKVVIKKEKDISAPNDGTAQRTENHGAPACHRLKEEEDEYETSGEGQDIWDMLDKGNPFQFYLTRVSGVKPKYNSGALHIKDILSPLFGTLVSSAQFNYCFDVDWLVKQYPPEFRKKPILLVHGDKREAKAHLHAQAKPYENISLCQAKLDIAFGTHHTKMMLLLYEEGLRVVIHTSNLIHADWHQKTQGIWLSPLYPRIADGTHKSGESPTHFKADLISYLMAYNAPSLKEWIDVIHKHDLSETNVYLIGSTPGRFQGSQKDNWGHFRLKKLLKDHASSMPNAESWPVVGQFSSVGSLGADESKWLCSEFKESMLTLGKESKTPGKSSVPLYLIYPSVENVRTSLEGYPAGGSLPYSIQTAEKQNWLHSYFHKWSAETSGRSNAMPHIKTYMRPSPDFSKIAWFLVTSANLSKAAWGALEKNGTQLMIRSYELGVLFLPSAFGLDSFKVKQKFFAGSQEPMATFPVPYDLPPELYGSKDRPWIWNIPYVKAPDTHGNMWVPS
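Compounds were preincubated with Tdp1 (1 nM final) for 15 min at room temperature before substrate (15 nM final) started a 5 min reaction; beads (10 ug/ml final) were then added for 10 min before AlphaScreen detection.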
Gal4-VP16 FLuc – counter-screen for ROR gamma inhibitors: Gal4-VP16 reporter; hit rate 3.5% among 310,000; Drosophila S2 Gal4-VP16 UAS-luciferase, luminescence, 20 h; Potency, µM (series often up to 53.6 µM), usual class: inhibitors;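 also: Gal4-VP16 expression switched on by copper sulfate through the metallothionein promoter; nearly all actives have a fitted effect of over 50% in size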
RORgamma inh – blocks mouse ROR gamma transcriptional activity | P51450 | Drosophila S2 Gal4-RORgamma UAS-luciferase reporter, 20 h | Potency, µM (series often up to 53.6 µM), actives largely listed as inhibitors | hit rate 5.4% among 310,000 | AID 2551; also: nearly all actives have a fitted effect of over 60% in size
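Compounds are pin-transferred onto Drosophila Schneider cells expressing a copper-inducible Gal4–ROR gamma transactivation domain fusion. After 1 hr, copper sulfate is added to 700 uM final; luciferase is read 20 hr later.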
DT40 TDP1 CPT – growth inhibition of DT40 Tdp1-/-;hTDP1 cells with camptothecin (screen for TDP1 inhibitors). chicken DT40 Tdp1-/-;hTDP1 cells + 20 nM CPT, ATP luminescence, 48 h. Potency, µM (titrated, usually from 46.2 µM), hits mostly inhibitors. hit rate 12% among 420,000; also: nearly all actives have a fitted effect of over 55% in size
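Cell growth measured by CellTiter-Glo luminescence after a minimum 48 h, 37 C compound exposure with 20 nM CPT in Tdp1-knockout DT40 cells stably expressing hTDP1, seeded 400/well; qHTS titration format.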
DT40 TDP1 no CPT – qHTS for Inhibitors of human tyrosyl-DNA phosphodiesterase 1 (TDP1): qHTS in cells in absence of CPT; DT40 Tdp1-/- hTDP1 cells, no CPT, ATP luminescence, 48 h; AID 686978, 2013; hit rate 15% among 420,000; Potency, µM (top dose mostly 46.2 µM), hits mostly inhibitors; also: nearly all actives have a fitted effect of over 55% in size
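Growth kinetics read by CellTiter-Glo luminescence after ≥48 hr at 37 °C. Cells: DT40 Tdp1-/- stably carrying human TDP1, 400 per well, compound exposure in the absence of CPT (DMSO vehicle).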
Numbers stand for hits; i = inactive; ? = inconclusive; nt = no result shown; [ ] = remark or other dose. Calls follow the shape of the dose curve; as a rule, active = well fitted curve in the direction sought with a large enough effect; inconclusive = small, poorly fitted or top-dose-only effect, or another doubt; inactive = no such curve, though single readings can be large; an effect the other way counts as inactive or inconclusive.

SMILES | TDP1 block | Gal4-VP16 FLuc | RORgamma inh | DT40 TDP1 CPT | DT40 TDP1 no CPT
O=C(/C=C/Nc1cccc(O)c1)c1ccccc1 | i | 6.31µM | 5.01µM | i | i
COc1cccc(CNn2cnnc2)c1OCc1ccccc1F | i | i | i | i | i
COC(=O)c1ccc(CNC(=O)C2CCC(=O)N(CCCc3ccccc3)C2)cc1 (configuration not stated) | i | i | i | 13µM | ?
CC(=O)OC/C=C(\C)CC/C=C(\C)CC/C=C(\C)CC/C=C(\C)CC/C=C(\C)CC/C=C(\C)CC/C=C(\C)CC/C=C(\C)CCC=C(C)C | i | i | i | i | i
O=S(=O)(c1ccc(Cl)cc1)c1nnn2c1nc(N1CCCCC1)c1sccc12 | i | nt | nt | 21µM | 16µM
Cc1nc2ncnn2c(C)c1Cc1c(Cl)cccc1Cl | i | i | i | i | ?
Cc1ccccc1-c1nn2c(=O)cc(CN3CCN(C(=O)c4ccc(C(C)(C)C)cc4)CC3)nc2s1 | i | nt | nt | 8.2µM | 7.31µM
COc1ccc(CCNS(=O)(=O)c2ccc(F)c(C(=O)Nc3ccc(Cl)cc3)c2)cc1OC | i | nt | nt | 29µM | 21µM
CCCCN1Cc2c(nc3cc(-c4ccco4)[nH]n3c2=O)C1=O | i | i | i | i | i
CC(OC(=O)Cn1[nH]c(=O)c2ccccc2c1=O)C(=O)Nc1ccc(Cl)cn1 (configuration not stated) | i | nt | nt | i | i
CCOC(=O)c1c(NC(=O)CN2CCN(S(=O)(=O)c3cc(Cl)ccc3Cl)CC2)sc(C(=O)N(C)C)c1C | nt | nt | nt | 16µM | ?
Cc1ccsc1/C=C/C1=Cc2c(sc(NC(=O)CSc3n[nH]c(N)n3)c2C#N)C(C)(C)C1 | i | i | i | 23µM | 15µM
Cc1ccc2nc(N3CCN(C(=O)c4cccs4)CC3)c(C#N)cc2c1 | i | i | i | 21µM | 15µM
Cc1cccc(CN2CCC(CNC(=O)Nc3ccccc3F)CC2)c1 | nt | nt | nt | i | i
CCCCCOC(=O)Cn1c(=O)c2c(nc(N3CCOCC3)n2C)n(C)c1=O | i | i | i | i | i
COc1cc(/C=N/NC(=S)N/N=C/c2cc(OC)c(OC)c(OC)c2)cc(OC)c1OC | i | 4µM | ? | 4.1µM | 3.7µM
CS(=O)(=O)N1CCC[C@@]2(CCN(C(c3ccccc3)c3ccccc3)C2)C1 | nt | i | i | ? | ?
CCCC(C(=O)NC1CCCC1)N(C(=O)c1snc(C(N)=O)c1N)c1ccc(OCC)cc1 (configuration not stated) | i | i | i | i | 21µM
CCc1ccccc1NS(=O)(=O)c1ccc(-c2coc(C)n2)cc1 | i | nt | nt | ? | ?
Cc1ccnc2nc(C(=O)NCc3ccccc3)nn12 | i | i | i | i | i
CC(CC(=O)c1ccc(F)cc1)N1CCN(c2ccccc2)CC1 (configuration not stated) | nt | nt | nt | 18µM | ?
C[C@@]12C(=O)Nc3cc(Cl)ccc3C(=O)N1[C@H]1c3cc(Cl)ccc3OC[C@@H]1[C@@H]2c1ccccc1 | i | nt | nt | 18µM | ?
O=C(NC1CCCCC1)C1(c2ccccc2)CC1(Cl)Cl (configuration not stated) | i | i | i | i | ?
Cc1ccc(C(=O)OCC(=O)Nc2ccc(S(N)(=O)=O)cc2)c(O)c1 | i | i | i | i | i
COc1ccc(NC(=O)Cn2c(=O)oc3cc(S(=O)(=O)N4CCCCCC4)ccc32)cc1OC | i | nt | nt | 16µM | 13µM
Cn1cnnc1SCC(=O)N1CCC(Cc2ccccc2)CC1 | i | i | i | ? | 18.4µM
COC(=O)c1sccc1NC(=O)Nc1cccc(C)c1 | nt | i | i | i | i
Cc1cccc(-n2c(-c3csc(C(C)C)c3)n[nH]c2=S)c1 | i | ? | 1.6µM | i | i

Screens from PubChem.
